Shiga inhibitor = A qHTS for Small Molecule Inhibitors of Shiga Toxin; Vero cells, Shiga toxin protein synthesis inhibition reporter; inhibition, % at 38.7 µM; actives 9.2% (n = 290,000); AID 2315, 2010; in the data active = inhibition mostly above about 28%, no sharp cut-off; inactive = mostly below about 43%; also: 0% is about no effect
AMA1-RON2 inh = qHTS for Inhibitors of AMA1-RON; Towards Development of Antimalarial Drug Lead: Primary Screen; AlphaScreen AMA1-biotinylated RON2 peptide binding; Potency, µM (titrated, usually from 58.2 µM), for inactives: top-dose activity change, negative = inhibition, most hits filed as inhibitors; actives 0.2% (n = 360,000);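 also: potency is read from the fitted curve at half-maximal effect; 0% = vehicle wells and -100% = peptide control; nearly all actives have a fitted effect of over 45% in size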
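AMA1 (3D7) with his tag at 25 nM final met compounds first, then biotinylated RON2 peptide at 25 nM; detection used donor plus acceptor beads, 10 µg/mL apiece, read by AlphaScreen after 30 min at room temperature.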
SARS PLP yeast = qHTS of Yeast-based Assay for SARS-CoV PLP | S. cerevisiae expressing SARS-CoV PLpro, growth rescue | Potency, µM (doses to about 32.9 µM), for the others: at the highest dose activity, positive = growth rescue, usual class: activators | actives 0.19% (n = 330,000); calls by dose curve; also: potency is read from the fitted curve at half-maximal effect; 0% is about no effect; nearly all actives have a fitted effect of over 55% in size
Pf growth 48h = Primary qHTS for delayed death inhibitors of the malarial parasite plastid, 48 hour incubation. P. falciparum luciferase growth in erythrocytes, 48 h. Potency, µM (doses to about 28.7 µM), without a hit: at the highest dose activity change, negative = inhibition, actives largely listed as inhibitors. actives 5.9% (n = 310,000); also: potency is read from the fitted curve at half-maximal effect; % is scaled to controls: 0 for no effect and ±100 for the full control effect
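Erythrocytes infected with P. falciparum carrying an integrated firefly luciferase reporter (2% hematocrit, 0.1% parasitemia final) were exposed to compounds in RPMI 1640 with 0.5% Albumax at 37 C, 5% CO2. Growth inhibition was scored as reduced luminescence.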
Cycloheximide cs = Cycloheximide Counterscreen for Small Molecule Inhibitors of Shiga Toxin | actives 12% (n = 300,000) | cell reporter, cycloheximide protein synthesis inhibition counterscreen | max response, %; in the data active = max response mostly above about 13%, no sharp cut-off; inactive = mostly below about 14%; also: read at 38.3 µM for the half of the compounds with a filed dose; 0% is about no effect
Pf growth 96h = Primary qHTS for delayed death inhibitors of the malarial parasite plastid, 96 hour incubation; actives 6.9% (n = 320,000); P. falciparum luciferase reporter growth, 96 h; Potency, µM (series often up to 28.7 µM), for the others: at the top dose activity change, negative = inhibition, most hits filed as inhibitors; also: potency is read from the fitted curve at half-maximal effect; % is scaled to controls: 0 for no effect and ±100 for the full control effect
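P. falciparum expressing integrated firefly luciferase, in erythrocytes at 2% hematocrit, 0.05% parasitemia, incubated with compounds 96 h at 37 C, 5% CO2. Growth inhibition read as loss of luminescence; two-generation exposure targets delayed-death apicoplast inhibitors.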
* hit, by the source's call; i = inactive; ? = inconclusive; . = not tested or not shown. A selection: hits, their analogues and other compounds. The true share with any hit is near 19%. Unless noted, calls follow the shape of the dose curve; as a rule, active = well fitted curve in the direction sought with a large enough effect; inconclusive = small, poorly fitted or top-dose-only effect, or another doubt; inactive = no such curve, though single readings can be large; an effect the other way counts as inactive or inconclusive.

SMILES	Shiga inhibitor	AMA1-RON2 inh	SARS PLP yeast	Pf growth 48h	Cycloheximide cs	Pf growth 96h
CCN(CC)S(=O)(=O)c1cccc(NC(=O)CCNC(=O)NC23CC4CC(CC(C4)C2)C3)c1	.	-7%	1%	?	.	?
O=C(NCCSSCCNC(=O)c1ccccc1)c1ccccc1	.	-14%	.	.	.	.
Cc1ccc(NC(=O)COc2cccc3c2OC(C)(C)C3)c(O)c1	.	-2%	-6%	10µM*	.	?
Cc1ccc(/C=C2/SC(=S)N(CCCC(=O)Nc3ccc(O)cc3)C2=O)cc1	25*	-16%	-2%	?	31*	3%
CC(C)=C[C@@H]1C[C@H](C)[C@H]2CC[C@H](C)c3c(O)c(O)c(C)c1c32	.	-9%	2%	3.7µM*	.	10µM*
CN(C)S(=O)(=O)c1ccc(C(=O)Nc2cc(S(=O)(=O)Nc3ccccc3Cl)ccc2N2CCCCC2)cc1	9	5%	-14%	2.3µM*	-5	1.3µM*
CC(C)(C)OC(=O)N/N=C\c1ccc[nH]1	58*	5%	-1%	135%	41*	25%
COc1ccc(NC(=O)N2CCCc3ccccc32)c(OC)c1	44	1%	2%	-8%	17*	-47%
COc1ccc(OC)c(S(=O)(=O)N2CCCc3ccccc32)c1	-10	-2%	-3%	6%	-5	-6%
Cc1ccc(Cl)cc1NC(=O)NCc1ccccn1	11	26%	-6%	14%	9	?
CC(C)N(Cc1nc(-c2ccc(Cl)cc2)no1)C(=O)C(c1ccccc1)c1ccccc1	26	-9%	-15%	.	-2	8.3µM*
CCN(CC)S(=O)(=O)c1cc(C(=O)NC2=NCCS2)ccc1Cl	-2	100%	-25%	.	1	0%
O=C(Nc1nc(-c2ccncc2)cs1)c1ccc(S(=O)(=O)N2CCOCC2)cc1	25	-1%	1%	?	-6	?
COc1cc(C2(O)CCCCC2C)cc(OC)c1OC (stereo unspecified)	6	-5%	-2%	-2%	6	10%
CCOC(=O)/C(=N\Nc1ccccc1)P(=O)(c1ccccc1)c1ccccc1	-5	-11%	0%	?	3	0%
CCN(CC)C(=O)C1CC(=O)N(c2ccc(F)c(Cl)c2)C1 (stereo unspecified)	-7	6%	-2%	8%	-4	?
CCCCN1C(=O)NC(=O)C2(Cc3c(nc4c(C)cccn4c3=O)N3CCc4ccccc4C32)C1=O (stereo unspecified)	-4	-1%	0%	9.3µM*	-3	0%
COc1ccc(/C=C/C=N/NC(=O)COc2ccc(OC)cc2)cc1	43*	36%	-3%	-7%	17	-21%
O=S(=O)(c1ccc(Cl)cc1)N1CCCCCC1	13	9%	-5%	1%	-3	3%
O=C(COc1ccccc1Cl)Nc1ccc(CN2CCOCC2)cc1	8	5%	0%	0%	21*	51%
CC(C)n1cnc2c(Nc3cccc(Cl)c3)nc(NCCCO)nc21	11	-3%	-1%	?	6	15µM*
COc1ccccc1NC(=S)N(CCCN1CCOCC1)Cc1cccs1	-4	-11%	3%	?	9	34%
Cc1ccc(C)c(NC(=S)NC(NC(=O)Cc2ccccc2)C(Cl)(Cl)Cl)c1 (stereo unspecified)	-16	-11%	-2%	?	-3	.
CSc1ccccc1NC(=O)Nc1ccccc1Cl	38	-23%	-2%	-5%	24*	60%
COc1ccc(N2Cc3ccccc3C2=NC(=O)c2ccc(C)cc2)cc1OC	10	-6%	0%	?	15	?
NC(=O)Cc1ccc(C(=O)c2ccc(F)cc2)s1	20	-9%	-1%	32%	25*	23%
COc1cc(OC)c2c(c1C(CCN1CCCC(C)C1)c1ccc(N(C)C)cc1)OC(=O)CC2c1ccc(N(C)C)cc1 (stereo unspecified)	-11	.	.	.	-3	.

Screening data from PubChem BioAssay.
